This is part of a sample that, as a whole, favours compounds with a hit. Of some 83,000 tested, about 20% had one in any assay.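 In brief: 96-well plates, 48 h treatment, single concentration, percent growth endpoint.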 Values without a mark were called inactive. Calls of active or inactive are those of the source. Rule for the calls: active = growth percent below 10; inactive = the rest.
Tests used:
Test in all cases: NCI-60 one-dose screen, 48 h (100 = growth as untreated, 0 = no growth, -100 = all killed)
Conditions in all cases: 10 µM unless noted
RPMI-8226 leukemia = system: RPMI-8226 leukemia
OVCAR-8 ovarian = system: OVCAR-8 ovarian
OVCAR-5 ovarian = system: OVCAR-5 ovarian
OVCAR-4 ovarian = system: OVCAR-4 ovarian
SK-OV-3 ovarian = system: SK-OV-3 ovarian
IGROV1 ovarian = system: IGROV1 ovarian
OVCAR-3 ovarian = system: OVCAR-3 ovarian
HS 578T breast = system: HS 578T breast
NCI/ADR-RES ovarian = system: NCI/ADR-RES ovarian
T-47D breast = system: T-47D breast
BT-549 breast = system: BT-549 breast
MDA-MB-435 melanoma = system: MDA-MB-435 melanoma
SW-620 colon = system: SW-620 colon
MCF7 breast = system: MCF7 breast
HCT-116 colon = system: HCT-116 colon
HCC-2998 colon = system: HCC-2998 colon
KM12 colon = system: KM12 colon

| Structure (SMILES) | growth (RPMI-8226 leukemia) | growth (OVCAR-8 ovarian) | growth (OVCAR-5 ovarian) | growth (OVCAR-4 ovarian) | growth (SK-OV-3 ovarian) | growth (IGROV1 ovarian) | growth (OVCAR-3 ovarian) | growth (HS 578T breast) | growth (NCI/ADR-RES ovarian) | growth (T-47D breast) | growth (BT-549 breast) | growth (MDA-MB-435 melanoma) | growth (SW-620 colon) | growth (MCF7 breast) | growth (HCT-116 colon) | growth (HCC-2998 colon) | growth (KM12 colon) |
| --- | --- | --- | --- | --- | --- | --- | --- | --- | --- | --- | --- | --- | --- | --- | --- | --- | --- |
| Nc1ccc2c(c1)c(N)nn2C(=O)Nc1ccc(Cc2ccccc2)cc1 | 28.2% | 83.5% | 67.2% | 56.2% | 107% | 83.4% | 70.1% | 101% | 78% | 60.4% | 86.4% | 68.9% | 93.4% | 64.3% | 52.5% | 36.9% | 65.3% |
| Fc1ccc(CNc2c3ccccc3nc3ccccc23)cc1F | 26.9% | 32.1% | 44.6% | 35.4% | 55.7% | 22.8% | 68.9% | 64.8% | 27.6% | 47.9% | 68.2% | 49.2% | 23.7% | 12.9% | 8.18% (active) | 2.15% (active) | 53.3% |
| CCCCCCCCCOc1c(OC)cc(C2CC(=O)Nc3c2c(C)nn3-c2nc3ccccc3[nH]2)cc1OC (configuration not stated) | 10.1% | -1.61% (active) | -68.7% (active) | 1.92% (active) | -62.7% (active) | -51.1% (active) | -63.3% (active) | -23% (active) | -1.8% (active) | -11% (active) | -16.7% (active) | -47.4% (active) | -29.2% (active) | 4.28% (active) | 0.609% (active) | 10% | -53.1% (active) |
| Cc1nn(-c2ccccc2)c(Cl)c1/C=C(/NC(=O)c1ccccc1)c1nc2ccccc2[nH]1 | 91.6% | 102% | 101% | 106% | 95.4% | 96.8% | 120% | 115% | 101% | 86.7% | 93.5% | 91.5% | 105% | 93.1% | 86.6% | 131% | 107% |
| Cc1c(C(=O)N[C@@H](Cc2ccccc2)C(=O)C(=O)NCCc2ccccc2)[nH]c2ccccc2c1=O | 89.8% | 98.6% | 102% | 94% | 107% | 95.3% | 105% | 105% | 100% | 101% | 124% | 101% | 105% | 92.3% | 106% | 100% | 103% |
| C[C@H]1[C@H]2[C@H]3CC[C@@H]4[C@@]5(C)C/C(=C/c6ccco6)C(=O)C(C)(C)[C@@H]5CC[C@@]4(C)[C@]3(C)CC[C@]23CO[C@]1(C)[C@@H](C(=O)/C=C\c1ccco1)C3 | 78% | 98.8% | 113% | 90.7% | 108% | 101% | 103% | 94% | 108% | 80.3% | 111% | 43.4% | 99.3% | 88.8% | 101% | 108% | 99.8% |
| N#CC1=C(/N=C/c2ccccc2)Oc2c(ccc3ccccc23)C1c1ccccc1 (configuration not stated) | 11% | 12.5% | 28.8% | 62.7% | 23.8% | 25.1% | -2.72% (active) | 18.5% | 1.37% (active) | 49.8% | 4.18% (active) | -42.1% (active) | 23.9% | 14.6% | 8.77% (active) | -12.2% (active) | 19.2% |
| CC1=NOC(=O)/C1=C\c1ccc(O)cc1 | 109% | 98.3% | 99.8% | 106% | 103% | 104% | 103% | 98.3% | 106% | 104% | 107% | 102% | 102% | 94.6% | 103% | 109% | 101% |
| CC(=O)[C@@H]1CC[C@]2(COS(=O)(=O)c3ccc(C)cc3)CC[C@]3(C)[C@H](CC[C@@H]4[C@@]5(C)CCCNC(C)(C)[C@@H]5CC[C@]43C)[C@@H]12 | 46.4% | 84% | 81% | 60.6% | 91.1% | 58.2% | 88.1% | 81.7% | 78.8% | 49.7% | 82.6% | 52.2% | 9.71% (active) | 58.2% | 32.8% | 26.6% | 52.3% |
| Cc1c2c(c(C)c3c1oc1cc(O)ccc13)C(=O)N(CCN1CCCCC1)C2=O | 74.6% | 64.2% | 114% | 94.1% | 105% | 82.8% | 99.1% | 89.8% | 81.7% | 91.1% | 97.7% | 93.3% | 67.8% | 90.3% | 67.4% | 93.6% | 83.9% |
| COc1cc(CCC[P+](c2ccccc2)(c2ccccc2)c2ccccc2)cc2c1OCO2 | 9.71% (active) | 29.5% | 59.1% | 12.4% | 82.4% | 28.8% | 19.7% | 45.5% | 101% | 11.5% | 23.3% | 3.36% (active) | 37.6% | 18.2% | 22.8% | 24.3% | 10.7% |
| COc1ccc(-c2nc3ccc4[nH]ncc4c3c3c2CCCC3)cc1B(O)O | 47.6% | 56.4% | 90.5% | 74.8% | 14.4% | 35.6% | 94.8% | 0.224% (active) | 71.2% | 46.9% | 41.4% | 32.4% | 33.4% | 60.1% | 27% | 69.8% | 42.7% |
| COc1cccc(C(=O)NCCCNc2cc(-c3cn(-c4ccccc4)nc3-c3cccc(OC)c3)ccn2)c1 | 25.3% | 26.7% | 82.1% | 37.9% | 48.8% | 58.9% | 53.3% | 47.5% | 22.1% | -4.96% (active) | 11% | 40.2% | 54.4% | 37.5% | 30.5% | 61.2% | 43.5% |
| CCOc1c(C#N)nnc2c(C#N)c(NC(=O)c3ccccc3)nn12 | 111% | 93.8% | 102% | 110% | 97.1% | 101% | 106% | 99.8% | 100% | 98.8% | 102% | 102% | 102% | 93.4% | 100% | 104% | 101% |
| N#C/C(=C\c1ccc(Br)cc1)n1nnc2cc(F)c(F)cc21 | 0% (active) | 8.14% (active) | 3.24% (active) | 29.8% | 62.5% | 6.79% (active) | 2.19% (active) | 56.1% | 1.66% (active) | -1.87% (active) | 22.2% | 4.75% (active) | 13.2% | 14% | 15.3% | 40% | 10.3% |
| Clc1cccc(Cl)c1C(Nc1nc2ccccc2s1)Nc1nc2ccccc2s1 | 5.02% (active) | 108% | 90.3% | 84.6% | 94.2% | -15.1% (active) | 114% | 106% | 108% | 95.7% | 92.1% | 107% | 106% | 91.3% | 99.1% | 117% | 98.7% |

Reference: PubChem BioAssay (NCI)
